Screening data deposited in PubChem by National Center for Advancing Translational Sciences (NCATS).
In the library only some 2.6% were active in any assay of this set; here they are far more common.
Nrf2 activator: activators of Nrf2 (ARE) signaling. AREc32 ARE-luciferase reporter (MCF7-derived line), luminescence, 24 h. AID 624171. 410,000 tested, 0.31% active. Potency, µM (doses to about 46.1 µM), inactives show top-dose activation, most hits filed as activators; further: potency means the concentration at half of the fitted maximal effect; % of control where 0% means no effect; nearly all actives have a fitted effect of over 65% in size
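Luciferase luminescence (Steady-Glo, 30 min at room temperature) served as the read-out of ARE activation in AREc32 cells treated with compounds for 24 hr at 37 deg C.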
A549 tox: kills or reduces viability of A549 cells in Nrf2 counter-screen; A549 ARE-Fluc cells, CellTiter-Fluor viability, 18-24 h; Potency, µM (series often up to 46 µM), for the others: at the highest dose activity change, negative = cytotoxicity, actives largely listed as inhibitors; 390,000 tested, 0.16% active; AID 504648; further: potency means the concentration at half of the fitted maximal effect; on the % scale 0 is the no-effect control and ±100 the full control effect
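A549 ARE-Fluc cells in 5% FBS OPTI-MEM, 5000 cells/well, rested 2 h then exposed to compounds in concentration-response for 18-24 h at 37 °C. Viability by CellTiter-Fluor fluorescence (Ex 405/Em 525) after 30 min; luciferase luminescence (BugLite, 15 min, RT) read afterwards.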
TCR activator: activates T cell receptor signaling; Potency, µM (doses to about 9.22 µM), for inactives: at the highest dose activation of IL-2 secretion, actives largely listed as activators; primary human leukocytes, anti-CD3, IL-2 HTRF, 48 h; 330,000 tested, under 10 active; further: % of control where 0% means no effect
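Using a-CD3 beads without co-stimulation, primary human leukocytes were exposed to compounds for 48 hr. An HTRF IL-2 kit measured the cytokine, with europium-to-d2 energy transfer producing emission at 665nm upon 320nm excitation.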
A-T KAP1 phos: candidate therapy for ataxia-telangiectasia | F2112 A-T fibroblasts, KAP-1 phosphorylation AlphaLISA; neocarzinostatin DNA damage 30 min before lysis | Potency, µM (top dose mostly 57.5 µM), for inactives: at the top dose activation, usual class: activators | 320,000 tested, 0.19% active | AID 485349; further: potency means the concentration at half of the fitted maximal effect; % of control where 0% means no effect; nearly all actives have a fitted effect of over 45% in size
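hTERT-immortalized A-T patient fibroblasts (F2112), 500 cells/well in OPTI-MEM, 1% FBS, got compounds for 60 min, then NCS for 30 min at 37C. Lysates were then assayed for phospho-KAP-1 by AlphaLISA (anti-pKAP1 donor, anti-KAP1 acceptor beads), 6 hr at 25C.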
CCT modulator: cytosolic chaperonin activity modulation | purified chaperonin ATPase assay, HTRF ADP detection, 30 min | activity change, % (test concentration not listed), hits read low | 360,000 tested, 0.3% active | AID 651819; in the data active means activity change below about -30%; further: on the % scale 0 is the no-effect control and ±100 the full control effect
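First, chaperonin was dispensed at 40 nM or 20 nM final depending on batch activity. Next, compounds were pinned at 76 uM and ATP added at 10 uM. After 30 min at 37 °C, ADP detection reagents ran 30 min at ambient temperature.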
Nrf2 inh: Nrf2 pathway inhibition; A549 ARE-Fluc reporter, luciferase luminescence, 18-24 h; Potency, µM (highest dose often 46 µM), without a hit: top-dose activity change, negative = inhibition, actives largely listed as inhibitors; 360,000 tested, 2.1% active; AID 504444; further: potency means the concentration at half of the fitted maximal effect; on the % scale 0 is the no-effect control and ±100 the full control effect; nearly all actives have a fitted effect of over 60% in size
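Quantitative HTS in A549 cells stably bearing an antioxidant response element-firefly luciferase construct. Inhibition of Nrf2-driven transcription was scored by luminescence after 18-24 h of compound exposure at 37 °C.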
Active calls of the source: *; [ ] = another dose, or the depositor's remark. Unless noted, the call rests on the fitted dose curve; in most records, active means well fitted curve in the direction sought with a large enough effect; inconclusive means small, poorly fitted or top-dose-only effect, or another doubt; inactive means no such curve, though single readings can be large; an effect the other way counts as inactive or inconclusive.

Results for Cc1ccccc1C(=O)NC1CCN(Cc2ccccc2)CC1 ?
Nrf2 activator: -0.2%; A549 tox: -0.1%; TCR activator: 2.3%; A-T KAP1 phos: -1.8%; CCT modulator: -1.2; Nrf2 inh: 0.7%

Results for CCC(C(=O)OCC(=O)c1c(N)n(CC(C)C)c(=O)n(C)c1=O)c1ccccc1 (stereo not given) ?
Nrf2 activator: -0.5%; A549 tox: -16.3%; TCR activator: -1.8%; CCT modulator: 0.7; Nrf2 inh: 23.1µM*

What do the screens show for `CC(=O)OCC(NC(=O)C(Cc1ccccc1)NC(=O)OC(C)(C)C)C1OC(n2cc(F)c(=O)[nH]c2=O)C(OC(C)=O)C1OC(C)=O` (stereo not given)?
A549 tox: 2.0%; Nrf2 inh: 7.6%

What do the screens show for `O=C(c1ccc(Cl)c(S(=O)(=O)N2CCCC2)c1)N1CCCCC1`?
Nrf2 activator: -0.2%; A549 tox: 1.5%; TCR activator: -8.9%; A-T KAP1 phos: 10.2%; CCT modulator: -0.5; Nrf2 inh: -10.9%

What do the screens show for `Cc1nnc(SC(=O)N2c3ccccc3Sc3ccccc32)s1`?
Nrf2 activator: inconclusive; A549 tox: -0.1%; TCR activator: -6.4%; A-T KAP1 phos: 4.1%; CCT modulator: 1.2; Nrf2 inh: 13µM*

Results for COc1cc(-c2noc(-c3cc(C)[nH]n3)n2)cc(OC)c1OC ?
Nrf2 activator: 14.7%; A549 tox: 20.1%; Nrf2 inh: inconclusive

Results for Cc1cc(C)nc(SCC(=O)Nc2cccc(S(=O)(=O)N(C)C)c2)n1 ?
Nrf2 activator: 3.5%; A549 tox: -5.3%; TCR activator: -4.5%; A-T KAP1 phos: -1.1%; CCT modulator: 2.1; Nrf2 inh: 18.4µM*

What do the screens show for `Cc1cccc(NC2=C/C(=N/S(=O)(=O)c3cccs3)c3ccccc3C2=O)c1`?
Nrf2 activator: 8.4%; A549 tox: inconclusive; TCR activator: 5.4%[46.1 µM]; A-T KAP1 phos: 26.9%; CCT modulator: 0.4; Nrf2 inh: inconclusive

What do the screens show for `Cc1ccc(NS(=O)(=O)c2cc3c(cc2C)OCC(=O)N3)cc1C`?
A549 tox: 2.5%; Nrf2 inh: -14.5%

Results for Cc1ccccc1S(=O)(=O)N1CCN(S(=O)(=O)c2ccc3c(c2)OCCO3)CC1 ?
A549 tox: -2.6%; Nrf2 inh: -8.7%

Results for CCCCCCCCn1c2c(c(=N)c3ccccc31)CCC2 ?
Nrf2 activator: 16.7%; A549 tox: inconclusive; TCR activator: 5.1%; A-T KAP1 phos: 0.2%; CCT modulator: -1.4; Nrf2 inh: 2.91µM*

How did COc1ccc(Cl)cc1NC(=O)CSc1cn(CC(=O)N2CCCC2)c2ccccc12 do in these assays?
Nrf2 activator: 0.4%; A549 tox: -3.3%; Nrf2 inh: -23.9%

How did COc1ccnc(Oc2cccc(C(F)(F)F)c2)c1C(=O)N/C=N/OCc1ccccc1F do in these assays?
Nrf2 activator: 2.1%; A549 tox: -14.2%; TCR activator: -1.2%; A-T KAP1 phos: 9.1%; CCT modulator: 1.5; Nrf2 inh: 20.6µM*

How did CCOc1ccccc1CNC(=O)C1CCN(c2nn3cc(-c4ccc(F)cc4)nc3s2)CC1 do in these assays?
Nrf2 activator: 0.8%; A549 tox: 0.1%; Nrf2 inh: inconclusive

Results for Cc1ccc(Cn2cccc(-c3nc4ccccc4s3)c2=O)cc1 ?
Nrf2 activator: 10.5%; TCR activator: -2.9%; A-T KAP1 phos: 28.2µM*; CCT modulator: -1.0; Nrf2 inh: -22.1%

Results for O=C(CSc1cn(CCNC(=O)c2ccccc2F)c2ccccc12)Nc1ccccc1F ?
Nrf2 activator: -0.2%; A549 tox: 2.0%; Nrf2 inh: -27.3%

Results for Oc1ccc(/C=C/c2nc(-c3ccccc3O)n(-c3ccccc3)n2)cc1 ?
Nrf2 activator: 4.1%; A549 tox: inconclusive; TCR activator: -2.7%; A-T KAP1 phos: 1.8%; CCT modulator: -1.9; Nrf2 inh: 7.31µM*

How did O=C(Nc1ccccc1Oc1ccccc1)c1cccs1 do in these assays?
Nrf2 activator: 0.5%; A549 tox: 10.7%; TCR activator: 4.2%; A-T KAP1 phos: 3.55µM*; CCT modulator: 0.2; Nrf2 inh: 1.5%

What do the screens show for `CCOC(CCn1c(SCC(=O)NC2CCCC2)nc2ccccc2c1=O)OCC`?
Nrf2 activator: 0.4%; A549 tox: -1.8%; TCR activator: -1.6%; A-T KAP1 phos: 5.0%; CCT modulator: -0.9; Nrf2 inh: -6.3%

Results for CC(C)(C)c1ccc(C(=O)Nc2cccc(C(=O)N3CCOCC3)c2)cc1 ?
Nrf2 activator: 1.7%; A549 tox: inconclusive; TCR activator: 1.4%; A-T KAP1 phos: 10.3%; CCT modulator: -0.3; Nrf2 inh: 8.2µM*

What do the screens show for `O=C(/C(=C/c1ccc(Cl)cc1)c1nc2ccccc2[nH]1)c1cccs1`?
Nrf2 activator: -5.6%; A549 tox: -5.8%; TCR activator: 4.2%; A-T KAP1 phos: 3.55µM*; CCT modulator: -0.8; Nrf2 inh: inconclusive

Results for CC(C)OCCCN(Cc1ccco1)C(=O)c1cc2c(s1)-c1ccccc1OC2 ?
Nrf2 activator: -0.1%; A549 tox: 6.6%; Nrf2 inh: 16.4µM*

How did CC(=O)c1cn(CC(=O)Nc2ccccc2C)c2ccccc12 do in these assays?
Nrf2 activator: -0.4%; A549 tox: -5.5%; TCR activator: 3.1%; A-T KAP1 phos: 5.5%; CCT modulator: -0.9; Nrf2 inh: 9.2µM*

Results for Cc1ccc(F)c(S(=O)(=O)NC(=O)C2(C)CCN2C(=O)COc2ccc(Cl)cc2)c1 (stereo not given) ?
Nrf2 activator: 0.0%; CCT modulator: -0.7

How did CCOC(=O)c1c(C)oc2nc(C)nc(NCCc3ccc(Cl)cc3)c12 do in these assays?
Nrf2 activator: 0.4%; A549 tox: 13.7%; Nrf2 inh: -25.3%

Results for CCc1cc2c3c([nH]c2cc1S(=O)(=O)N1CCC2(CC1)OCCO2)CCCC3=O ?
Nrf2 activator: -0.4%; A549 tox: -0.6%; TCR activator: -8.8%; A-T KAP1 phos: 0.2%; CCT modulator: -0.7; Nrf2 inh: inconclusive
